Measurements taken from PubChem BioAssay AID624330 (Southern Research Specialized Biocontainment Screening …, 2012).
The whole screen tested about 340,000 compounds, of which about 2,100 (0.62%) were called active.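 How the source made its calls: active means first-screen hits whose inhibition reached a set limit at any dose in the follow-up dose series; inconclusive means inhibition above the set first-screen limit but never retested; inactive means the rest.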 A selection follows. Potency and affinity values are given separately.

Molecular target: Rac GTPase-activating protein 1 (Homo sapiens) (UniProt Q9H0H5)
Experiment: blockers of MgcRacGAP-driven Rac1 GTP hydrolysis – biochemical, ADP Hunter fluorescence, primary and confirmatory, confirmation (AID 624330);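 further: fluorescence reports GDP produced by GAP-driven GTP hydrolysis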
Conditions: MgcRacGAP-stimulated Rac1 GTP hydrolysis, at 30 µM, hits give high values, GST-tagged Rac1 F28L mutant substrate

Chain of Rac GTPase-activating protein 1 (Homo sapiens) (Q9H0H5 whole entry, looked up): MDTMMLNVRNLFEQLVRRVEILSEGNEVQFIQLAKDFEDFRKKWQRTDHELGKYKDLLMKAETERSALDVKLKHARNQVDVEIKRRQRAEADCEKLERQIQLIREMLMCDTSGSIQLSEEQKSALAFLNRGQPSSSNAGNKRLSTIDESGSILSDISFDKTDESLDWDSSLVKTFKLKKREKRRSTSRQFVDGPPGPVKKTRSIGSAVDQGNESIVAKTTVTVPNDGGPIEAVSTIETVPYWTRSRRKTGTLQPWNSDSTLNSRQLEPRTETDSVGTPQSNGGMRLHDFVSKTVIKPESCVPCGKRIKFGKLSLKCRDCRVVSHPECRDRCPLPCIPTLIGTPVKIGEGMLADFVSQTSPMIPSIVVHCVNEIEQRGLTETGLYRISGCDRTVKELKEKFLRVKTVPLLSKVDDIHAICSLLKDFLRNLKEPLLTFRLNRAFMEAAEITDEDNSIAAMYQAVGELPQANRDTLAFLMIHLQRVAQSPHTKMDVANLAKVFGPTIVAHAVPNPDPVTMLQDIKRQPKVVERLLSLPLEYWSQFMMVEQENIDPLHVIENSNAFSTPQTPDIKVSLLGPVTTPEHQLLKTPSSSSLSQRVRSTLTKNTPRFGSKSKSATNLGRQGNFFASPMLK

inhibition, inactive:
CCOc1ccc(C=NNc2ccc(S(=O)(=O)Nc3ccccc3C(=O)O)cc2[N+](=O)[O-])cc1OC 10%
O=C(O)c1ccccc1NS(=O)(=O)c1ccc(NN=Cc2ccc(F)cc2)c([N+](=O)[O-])c1 6.4%
CCOc1ccc(C=NNc2ccc(S(=O)(=O)Nc3ccccc3C(=O)O)cc2[N+](=O)[O-])cc1 15.4%
CC(=O)Nc1ccc(C=NNc2ccc(S(=O)(=O)Nc3ccccc3C(=O)O)cc2[N+](=O)[O-])cc1 15.7%
CCOCCCNC(=O)c1cc2cc3cc(OC)ccc3nc2o1 11.9%
CCc1nc(SCC(=O)NNC(=O)c2ccc(OC)cc2)c2ccccc2n1 -0.86%
CN(Cc1ccccc1)C(=O)CCC1CCN(C(=O)c2ccccc2C(F)(F)F)CC1 -5.88%
COc1ccc(NC(=O)CS(=O)CC(=O)Nc2ccc(OC)c(OC)c2)cc1 (centres undefined) -4.61%
O=C(COC(=O)CC1CC2CCC1C2)Nc1ccc(Cl)c(S(=O)(=O)N2CCOCC2)c1 (centres undefined) 6.02%
CCN1CCN(C(=O)c2ccc(C)c(S(=O)(=O)Nc3cccc(C)c3)c2)CC1 3.11%
O=C(c1ccc(Cn2cc(Br)cn2)cc1)N1N=C(C(F)F)CC1(O)C(F)F (centres undefined) 0.1%
CCCc1nc(NCc2ccncc2)c2nnn(Cc3ccccc3F)c2n1 10.9%
COc1cc2c(cc1NC(=O)Nc1ccccc1)oc1ccccc12 -0.72%
COc1ccc(CNC(=O)Nc2cccc(C(F)(F)F)c2)cc1OC 6.37%
COc1cc2c(cc1NC(=O)Nc1ccc(C)cc1)oc1ccccc12 2.58%
COc1cc2c(cc1NC(=O)Nc1cccc(C)c1)oc1ccccc12 9.41%
COc1cccc(NC(=O)CN2C(=O)NC(C)(c3ccc(C)cc3)C2=O)c1 (centres undefined) 6.36%
COc1ccccc1Nc1nc(N)nc(CSc2nncn2C)n1 5.08%
CC(=O)c1ccc(NC(=O)CSc2nc(Nc3ccccc3)nc(N3CCOCC3)n2)cc1 8.08%
CCN(CC)c1ccc(CN2CCC(C(=O)NCc3ccc(C)cc3)CC2)cc1 36.2%
Cc1ccc(CNC(=O)C2CCCC2)cc1 6.2%
COc1ccc(CCNc2ccc(S(=O)(=O)N3CCN(C)CC3)cc2[N+](=O)[O-])cc1 1.77%
CC(/C=C1\N=C(SCc2ccccc2)SC1=O)=C\c1ccccc1 3%
COc1ccc(/C(C)=N/NC(=O)CNC(=O)/C=C\c2ccco2)cc1 1.11%
C/C(=N/NC(=O)CNC(=O)/C=C/c1ccco1)c1ccc(Cl)cc1 18.5%
COCCCN(CC(=O)Nc1ccc(N2CCOCC2)cc1)S(=O)(=O)c1ccccc1 5.72%
CCn1c(SC(C)C)nnc1-c1c[nH]c2ccccc12 7.88%
CC(C)Sc1nc2sc(-c3ccccc3)cc2c(=O)n1N 11.4%
C=CCn1c(SCC(N)=O)nnc1-c1ccccc1O 4.07%
C=CCn1c(SCC(=O)O)nnc1-c1ccccc1 -4.43%
CN(C)C(CNC(=O)C1CC(=O)N(Cc2ccccc2)C1)c1ccccc1 (centres undefined) 5.5%
CC(C)C[C@@]12C(=O)N(c3cccc(Cl)c3)C(=O)N1[C@H](c1ccc(Br)cc1)[C@@H]1C(=O)N(C(C)(C)C)C(=O)[C@@H]12 -10.5%
CCn1ccnc1CN(C)C(=O)CCc1nnc(CCCc2ccccc2)o1 -6.18%
CCCc1cc(-n2ccnc2)n2c(nc3ccccc32)c1C#N -0.61%
CCCc1cc(-n2cnc3ccccc32)n2c(nc3ccccc32)c1C#N 11%
COc1ccc(Br)c(C(=O)OCC(=O)NC2CCCCCC2)c1 8.08%
CCCCN1C(=O)C(CC(=O)NCCc2ccccn2)CC(C(=O)N2CCOCC2)=C1C (centres undefined) 11.8%
CN(c1ccc(C(=O)Nc2ccccc2C(F)(F)F)cc1)S(C)(=O)=O 5.77%
Cc1cc(C)n(C(=O)c2ccc(Cn3nc(C)c(Br)c3C)o2)n1 4.85%
Nc1c(C(=O)N2CCCCC2)sc(=S)n1-c1ccccc1 10.5%
Nc1c(C(=O)N2CCOCC2)sc(=S)n1-c1ccccc1 11.6%
NC(=O)c1ccccc1NC(=O)C1CCCO1 (centres undefined) 5.38%
C/C(O)=C(/C#N)c1nc2ccccc2[nH]1 9.91%
C/C(O)=C(\C#N)c1nc2ccccc2[nH]1 6.3%
CCc1cccc(C)c1NC(=O)CC(C)(C)CC(=O)O -15.4%
Cc1ccc(N/N=C(\C#N)C(N)=S)cc1C 14.2%
COc1ccc(CC(=O)Nc2cc(S(=O)(=O)N3CCOCC3)ccc2N2CCCC2)cc1 -0.25%
CCN(CC)S(=O)(=O)c1ccc(NC(=O)CNC2CCCCC2)cc1 31.5%
CCN(CC)S(=O)(=O)c1cccc(NC(=O)CN(C)C2CCCCC2)c1 -0.2%
Cc1ccc(NC(=O)CNCC2CCCCC2)cc1S(=O)(=O)N(C)C 28.9%
CN(C)S(=O)(=O)c1cccc(NC(=O)CCCC2CCCCC2)c1 4.27%
COc1ccc(S(=O)(=O)Nc2ccccc2C(=O)N2CCOCC2)cc1OC 3.41%
COc1ccc(CCNC(=O)C(C)SCC(=O)Nc2ccc(F)cc2)cc1 (centres undefined) 6.87%
Cc1cc([N+](=O)[O-])nn1CC(=O)Nc1nc2ccccc2s1 6.23%
COc1ccccc1C(=O)N/N=C(\C)c1ccc(NC(=O)Cc2ccccc2)cc1 7.02%
COc1ccc(/C(C)=N/NC(=O)Cc2c(C)nc(C)[nH]c2=O)cc1 -5.47%
COc1cc(C(=O)O)ccc1O 9.79%
COc1ccccc1OCC(=O)N/N=C(\C)c1ccc2ccccc2c1 5.4%
COc1ccc(/C(C)=N/NC(=O)c2ccncc2)cc1 4.26%
COc1cccc(C(=O)N/N=C(\C)c2ccc(NC(=O)Cc3ccccc3)cc2)c1OC 10.3%
C/C(=N\NC(=O)C(O)(c1ccccc1)c1ccccc1)c1ccc(NC(=O)CCCC(=O)O)cc1 7.64%
COc1ccc(/C(C)=N/NC(=O)c2ccncc2)cc1[N+](=O)[O-] 3.87%
Cc1ccccc1N1CCN(C2=NC(=O)/C(=C/c3cn[nH]c3-c3ccccc3)S2)CC1 -0.05%
CC(=O)N1c2ccc(S(=O)(=O)N3CCCCC3)cc2CC1C(=O)NCc1ccc(N(C)C)cc1 (centres undefined) 3.76%
Fc1ccc(CNC(=S)NCc2ccc(F)cc2)cc1 -6.74%
CCNC(=S)N(Cc1cccs1)Cc1cc2cc(OCC)ccc2[nH]c1=O 9.83%
COc1ccc(OCCOCCOc2ccc(C)cc2[N+](=O)[O-])cc1 4.97%
Cc1cnc(C(=O)OC(C(=O)c2c[nH]c3ccccc23)c2ccccc2)cn1 (centres undefined) 10%
C=C1/C=C(\C)C(C)(O)CC(O)CC(=O)C(O)C(O)C(C)CC(C)OC(=O)/C(C)=C/CC/C=C/C(OC)C(O)CC(C)C1 (centres undefined) 9.68%
COc1cc(CN2CCCC(CO)(Cc3ccccc3C)C2)cc2c1OCO2 (centres undefined) 1.83%
O=C(Nc1cc(Br)ccc1O)c1cc(-c2ccco2)on1 8.94%
Brc1cccc(OCCN2CCCCC2)c1 17.4%
Brc1ccc(OCCOCCN2CCOCC2)cc1 4.13%
Brc1ccc(OCCN2CCOCC2)cc1 28.6%
Clc1cccc(OCCN2CCOCC2)c1 10.7%
COc1ccccc1C(=O)OCC(=O)N1CCC(Cc2ccccc2)CC1 6.97%
COc1ccccc1OCC(=O)N1CC2(C)CC1CC(C)(C)C2 (centres undefined) 8.14%
COc1ccc(/C=N/OCC(=O)N2CC3(C)CC2CC(C)(C)C3)cc1OC (centres undefined) 4.24%
COc1cc(/C=C/C(=O)OCC(=O)N2CCCc3ccccc32)ccc1OCC#N 6.56%
COc1cc(/C=C/C(=O)OCC(=O)N2CCCc3ccccc32)ccc1OC(F)F 1.81%
CCOC(=O)/C=C/C(=O)OCC(=O)N1CCN(C(=O)c2ccco2)CC1 8.47%
O=C(/C=C/c1cccc([N+](=O)[O-])c1)OCC(=O)N1CCN(C(=O)c2ccco2)CC1 4.32%
COc1cccc(OC)c1C(=O)OCC(=O)N1CCC(Cc2ccccc2)CC1 -0.57%
Cc1ccc(-c2ccc(=O)n(CC(=O)NCCN(CC(C)C)CC(C)C)n2)cc1 8.51%
O=C1C(CO)C(CO)C(CO)C1CO (centres undefined) -2.59%
CNCCCc1[nH]nc(N)c1C#N 9.11%
CCN(CC(=O)Nc1c(F)cccc1F)C(=O)c1cn2ccccc2n1 2.69%
Cc1ccn2cc(CCNC(=O)c3ccc(Br)o3)nc2c1 13.4%
O=S(=O)(CCc1nc2ccccc2s1)c1ccc2ccccc2c1 18.8%
CCN(CC)S(=O)(=O)c1ccc(NN)nc1 -5.75%
COc1ccc(/C=C/C(=O)OCC(=O)N2CCN(S(=O)(=O)c3ccc(C)cc3C)CC2)cc1OC -0.78%
COc1cc(/C=C/C(=O)OCC(=O)N2CCCC2)cc(OC)c1OC 4.39%
COc1cc(/C=C/C(=O)OCC(=O)N2CCN(S(=O)(=O)c3ccc(C)cc3C)CC2)ccc1OC(F)F 5.89%
COc1ccc(/C=C/C(=O)OCC(=O)N2CCCCCC2)cc1OC 0.54%
